# In the supplement of paper PMC7393113:
# Counter-ions that a name gives are not always drawn. ± gives the standard deviation of the averaged measurements.
# Test system: iBMDM (immortalised mouse bone-marrow-derived macrophages), LPS-stimulated
# Assay: mitochondrial superoxide (MitoSOX fluorescence) fold increase over unstimulated control; higher = more LPS-induced mitochondrial ROS (less inhibition)
# Conditions: inhibitor concentration: 500 nM, LPS: 100 ng/ml
# Summary of the method: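 Mitochondrial superoxide was expressed as fold induction over untreated macrophages. Immortalised mouse bone-marrow-derived macrophages were pretreated with kinase inhibitors (500 nM) for 30 min, loaded with 1 μM MitoSox for 10 min and stimulated with LPS (100 ng/ml). MitoSox fluorescence (excitation 510 nm, emission 580 nm) was read hourly over 4 h, and the three replicates were averaged.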
SMILES,mitochondrial superoxide (time after LPS: 1 h),mitochondrial superoxide (time after LPS: 2 h),mitochondrial superoxide (time after LPS: 4 h)
O=C(NOCC1CC1)c1ccc(F)c(F)c1Nc1ccc(I)cc1Cl,1.57 ± 0.11,1.59 ± 0.071,1.9 ± 0.1
O=S(=O)(NCCNCC=Cc1ccc(Br)cc1)c1cccc2cnccc12,1.01 ± 0.063,1.15 ± 0.074,1.28 ± 0.07
Nc1cccc(-c2cc3c(Oc4cccc(O)c4)ncnc3[nH]2)c1,1.06 ± 0.059,1.17 ± 0.022,1.25 ± 0.03
Cn1cc(C2=C(c3cn(CCCSC(=N)N)c4ccccc34)C(=O)NC2=O)c2ccccc21 [Ro 31-8220 Mesylate],1.57 ± 0.051,1.6 ± 0.0078,1.79 ± 0.12
O=C1NC(=O)C(=Cc2ccc(-c3ccc(F)cc3)o2)S1 (stereo in doubt),1.28 ± 0.044,1.55 ± 0.089,1.65 ± 0.081
